Assay results taken from the supplement of paper PMC10849652.
Of roughly 7,900 targets only a part is listed; those with a hit were picked by preference. About 0.6% of all pairs of compound and target were hits.

Key:
Assay in all cases: log2 fold change, soluble protein after heating vs DMSO (PISA); higher = thermal stabilisation; K562 cells, 10 uM, 30 min; active = over 0.2 and 3.5 SD of the protein, either way, in both replicates (recomputed)
erlotinib = compound: C#Cc1cccc(Nc2ncnc3cc(OCCOC)c(OCCOC)cc23)c1 [erlotinib]
In short: (§1)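 Thermal stability values are relative to control samples and come from duplicates. They are expressed as log2 fold changes. For measurement, K562 cells (2×10^6 cells/mL) received 10 μM compound for 30 min, and aliquots were heated for 3 min over 48°C-58°C, pooled, and extracted at 4°C in PBS with 0.5% NP-40. Soluble protein, the supernatant after 21,000xg for 90 min, was quantified by TMTpro 16plex LC-MS/MS with equalised channel sums.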

[1] = compound: C/C(=N\NC(=O)C1=CC(=CC=C1)S(=O)(=O)N2CCOCC2)/C3=C(C=CC(=C3)Cl)O
In short: as §1

[2] = compound: C1=CC(=C(C=C1Cl)C2=NC3=NC=CN=C3C(=N2)NC4=CC=NC=C4)F
In short: as §1

[3] = compound: C1=CC(=CC=C1C2=NC3=C(N2)C=C(C=C3)C(=O)N)OC4=CC=C(C=C4)Cl
In short: as §1

[4] = compound: C1=CC2=C(C=CC(=C2)/C=C\3/C(=O)NC(=NCC4=CC=CS4)S3)N=C1
In short: as §1

[5] = compound: C1=CC2=NC=CN=C2C=C1/C=C/3\C(=O)NC(=O)S3
In short: as §1

[6] = compound: C1=CC=C(C=C1)C2=NC(=C(N2)C3=CC=NC=C3)C4=CC(=C(C=C4)Cl)O
In short: as §1

[7] = compound: C1=CC=C2C(=C1)C3=NNC4=CC=CC(=C43)C2=O
In short: as §1

[8] = compound: C1CCN(C1)C(=O)NC2=CC=CC(=C2)NC3=NC=C(C(=N3)NCCC4=CN=CN4)Br
In short: as §1

[9] = compound: C1CN(CCC1(CC2=CC=C(C=C2)Cl)N)C3=NC=NC4=C3C=CN4
In short: as §1

IRAK-1-4 Inhibitor I = compound: C1COCCN1CCN2C3=CC=CC=C3N=C2NC(=O)C4=CC(=CC=C4)[N+](=O)[O-] [IRAK-1-4 Inhibitor I]
In short: as §1

ibrutinib = compound: C=CC(=O)N1CCC[C@@H](n2nc(-c3ccc(Oc4ccccc4)cc3)c3c(N)ncnc32)C1 [ibrutinib]
In short: as §1

[10] = compound: CC(=O)c1cnc2ccc(-c3cc(Cl)c(O)c(Cl)c3)nc2c1N[C@H]1CC[C@H](CN(C)C)CC1
In short: as §1

ralimetinib = compound: CC(C)(C)Cn1c(N)nc2ccc(-c3[nH]c(C(C)(C)C)nc3-c3ccc(F)cc3)nc21 [ralimetinib]
In short: as §1

[11] = compound: CC(C)(O)CC(=O)NCCn1ccc2ncnc(Nc3ccc(Oc4cccc(C(F)(F)F)c4)c(Cl)c3)c21
In short: as §1

[12] = compound: CC(C)C1=C2N=C(C=C(N2N=C1)NCC3=CC=CC=C3)NCCCCCCN
In short: as §1

[13] = compound: CC(C)C[C@@H](C=O)NC(=O)[C@H](CC(C)C)NC(=O)[C@H](CC(C)C)NC(=O)OCc1ccccc1
In short: as §1

pinometostat = compound: CC(C)N(C[C@H]1O[C@@H](n2cnc3c(N)ncnc32)[C@H](O)[C@@H]1O)[C@H]1C[C@@H](CCc2nc3cc(C(C)(C)C)ccc3[nH]2)C1 [pinometostat]
In short: as §1

[14] = compound: CC1=C(C(CC(=O)N1)C2=CC=C(C=C2)C(F)(F)F)C(=O)NC3=C(C=C4C(=C3)C=NN4)F
In short: as §1

[15] = compound: CC1=C(C2=C(C=C1)C(=O)C3=CC=CC=C3N2CCCN)C
In short: as §1

Measured: log2 fold change

THRAP3 (UniProt Q9Y2W1)
Sequence of UniProt Q9Y2W1 (Q9Y2W1 whole entry, looked up): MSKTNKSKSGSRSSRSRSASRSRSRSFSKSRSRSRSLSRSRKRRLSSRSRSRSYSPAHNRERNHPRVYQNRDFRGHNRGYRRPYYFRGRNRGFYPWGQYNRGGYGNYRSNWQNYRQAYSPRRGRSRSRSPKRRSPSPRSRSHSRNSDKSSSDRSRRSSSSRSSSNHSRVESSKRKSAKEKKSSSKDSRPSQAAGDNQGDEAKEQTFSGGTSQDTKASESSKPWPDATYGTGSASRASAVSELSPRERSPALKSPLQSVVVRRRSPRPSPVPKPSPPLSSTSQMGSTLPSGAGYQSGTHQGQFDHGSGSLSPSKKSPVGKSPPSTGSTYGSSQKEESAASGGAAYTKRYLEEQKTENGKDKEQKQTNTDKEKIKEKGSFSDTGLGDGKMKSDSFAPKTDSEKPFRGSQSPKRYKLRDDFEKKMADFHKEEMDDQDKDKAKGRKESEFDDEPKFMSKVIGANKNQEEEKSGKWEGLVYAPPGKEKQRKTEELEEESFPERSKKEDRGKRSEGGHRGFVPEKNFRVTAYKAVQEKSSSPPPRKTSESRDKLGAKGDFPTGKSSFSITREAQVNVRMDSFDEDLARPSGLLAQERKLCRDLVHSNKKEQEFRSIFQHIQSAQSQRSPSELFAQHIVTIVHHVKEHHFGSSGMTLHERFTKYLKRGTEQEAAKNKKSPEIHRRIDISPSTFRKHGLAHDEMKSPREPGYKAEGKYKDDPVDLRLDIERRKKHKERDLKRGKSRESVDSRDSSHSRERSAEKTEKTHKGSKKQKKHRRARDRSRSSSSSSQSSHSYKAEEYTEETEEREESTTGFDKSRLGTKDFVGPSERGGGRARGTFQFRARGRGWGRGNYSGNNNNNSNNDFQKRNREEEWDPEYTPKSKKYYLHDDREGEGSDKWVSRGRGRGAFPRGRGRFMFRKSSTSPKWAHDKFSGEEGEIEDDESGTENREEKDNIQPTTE
inactive: erlotinib 0.081 | [1] 0.023 | [2] -0.071 | [3] 0.067 | [4] -0.094 | [5] -0.002 | [6] -0.097 | [7] -0.171 | [8] 0.038 | [9] -0.09 | IRAK-1-4 Inhibitor I -0.116 | ibrutinib 0.01 | ralimetinib -0.026 | [11] -0.032 | [12] -0.12 | [13] 0.075 | pinometostat 0.057 | [14] 0.066 | [15] -0.018
active: [10] -0.581

SREK1 isoform 2 (UniProt Q8WXA9)
Sequence of UniProt Q8WXA9 (Q8WXA9 whole entry, looked up): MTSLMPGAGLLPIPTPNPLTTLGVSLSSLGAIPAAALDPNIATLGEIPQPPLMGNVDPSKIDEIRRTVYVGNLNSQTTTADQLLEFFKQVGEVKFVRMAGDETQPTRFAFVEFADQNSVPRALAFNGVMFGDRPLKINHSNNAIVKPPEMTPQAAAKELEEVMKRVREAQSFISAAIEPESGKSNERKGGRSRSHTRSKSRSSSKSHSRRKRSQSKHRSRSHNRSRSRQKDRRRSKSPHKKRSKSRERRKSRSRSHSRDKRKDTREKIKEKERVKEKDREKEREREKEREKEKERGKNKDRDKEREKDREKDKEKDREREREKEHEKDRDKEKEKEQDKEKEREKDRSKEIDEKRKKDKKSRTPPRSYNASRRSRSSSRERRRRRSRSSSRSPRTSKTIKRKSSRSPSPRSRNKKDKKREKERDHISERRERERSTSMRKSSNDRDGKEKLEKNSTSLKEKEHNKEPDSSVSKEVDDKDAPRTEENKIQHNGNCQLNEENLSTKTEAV
active: [10] -0.497
inactive: erlotinib -0.036 | [1] 0.1 | [2] -0.019 | [3] 0.12 | [4] -0.149 | [5] -0.084 | [6] 0.233 | [7] -0.096 | [8] -0.126 | [9] -0.24 | IRAK-1-4 Inhibitor I -0.245 | ibrutinib -0.006 | ralimetinib 0.036 | [11] 0.026 | [12] -0.36 | [13] 0.005 | pinometostat 0.11 | [14] 0.022 | [15] 0.08

ST6GAL1 (UniProt P15907)
Sequence of UniProt P15907 (P15907 whole entry, looked up): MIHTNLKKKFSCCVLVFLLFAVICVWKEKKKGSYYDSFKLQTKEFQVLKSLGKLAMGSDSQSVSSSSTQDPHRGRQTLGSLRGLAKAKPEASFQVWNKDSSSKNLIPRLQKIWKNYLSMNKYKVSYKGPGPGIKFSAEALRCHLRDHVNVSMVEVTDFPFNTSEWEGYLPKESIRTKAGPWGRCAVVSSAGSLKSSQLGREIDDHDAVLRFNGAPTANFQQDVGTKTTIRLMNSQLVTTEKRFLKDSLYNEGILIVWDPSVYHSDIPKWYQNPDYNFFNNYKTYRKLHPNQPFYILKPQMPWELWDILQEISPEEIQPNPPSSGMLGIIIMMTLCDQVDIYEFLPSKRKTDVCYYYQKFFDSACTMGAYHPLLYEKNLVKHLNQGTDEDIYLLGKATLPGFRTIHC
inactive: erlotinib 0.053 | [1] 0.006 | [2] 0.017 | [3] 0.022 | [4] -0.033 | [5] -0.009 | [6] 0.064 | [7] 0.048 | [8] -0.064 | [9] 0.041 | IRAK-1-4 Inhibitor I -0.01 | ibrutinib 0.002 | [10] 0.021 | ralimetinib 0.041 | [11] 0.058 | [12] -0.051 | [13] -0.009 | pinometostat 0.024 | [14] 0.02 | [15] 0.011

TARS2 (UniProt Q9BW92)
inactive: erlotinib 0.042 | [2] 0.021 | [3] 0.003 | [4] 0.086 | [5] 0.038 | [6] -0.03 | [7] 0.003 | [8] 0.001 | [9] -0.058 | IRAK-1-4 Inhibitor I -0.076 | ibrutinib -0.043 | [10] 0.009 | ralimetinib -0.029 | [11] -0.078 | [13] 0.069 | pinometostat -0.022 | [14] 0.036 | [15] 0.054
active: [1] -0.721 | [12] -0.219

TEX264 (UniProt Q9Y6I9)
active: [3] 0.769
inactive: erlotinib 0.099 | [1] 0.024 | [2] 0.034 | [4] 0.325 | [5] 0 | [6] 0.203 | [7] 0.349 | [8] 0.033 | [9] 0 | IRAK-1-4 Inhibitor I -0.011 | ibrutinib -0.049 | [10] -0.022 | ralimetinib 0 | [11] 0.19 | [12] -0.148 | [13] -0.035 | pinometostat -0.005 | [14] -0.155 | [15] 0.091

SNW1 (UniProt Q13573)
active: [15] 0.23
inactive: erlotinib -0.047 | [1] -0.028 | [2] -0.029 | [3] 0.036 | [4] -0.015 | [5] 0.045 | [6] -0.051 | [7] -0.001 | [8] 0.001 | [9] 0.002 | IRAK-1-4 Inhibitor I 0.004 | ibrutinib 0.024 | [10] 0.197 | ralimetinib 0.021 | [11] 0.024 | [12] 0.149 | [13] 0.075 | pinometostat -0.008 | [14] -0.015

TIMM10 (UniProt P62072)
Sequence of UniProt P62072 (P62072 whole entry, looked up): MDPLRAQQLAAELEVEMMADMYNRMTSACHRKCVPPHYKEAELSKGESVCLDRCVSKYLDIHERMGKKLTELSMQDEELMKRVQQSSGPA
inactive: erlotinib -0.109 | [1] -0.021 | [2] 0.137 | [3] -0.011 | [4] 0.044 | [5] 0.051 | [6] 0.072 | [7] 0.029 | [8] -0.014 | [9] -0.016 | IRAK-1-4 Inhibitor I -0.06 | ibrutinib 0.024 | [10] -0.041 | ralimetinib -0.145 | [11] -0.026 | [12] 0.047 | [13] -0.09 | pinometostat -0.078 | [14] 0.031 | [15] 0.174

SQSTM1 (UniProt Q13501)
inactive: erlotinib -0.058 | [1] -0.008 | [2] 0.101 | [3] 0.037 | [4] -0.017 | [5] 0.108 | [6] -0.004 | [7] 0.02 | [8] -0.135 | [9] -0.045 | IRAK-1-4 Inhibitor I -0.006 | ibrutinib 0.012 | ralimetinib -0.026 | [11] 0.058 | [12] -0.118 | [13] 0.039 | pinometostat 0.048 | [14] 0.077 | [15] -0.079
active: [10] -0.298

SYF2 (UniProt O95926)
Sequence of UniProt O95926 (O95926 whole entry, looked up): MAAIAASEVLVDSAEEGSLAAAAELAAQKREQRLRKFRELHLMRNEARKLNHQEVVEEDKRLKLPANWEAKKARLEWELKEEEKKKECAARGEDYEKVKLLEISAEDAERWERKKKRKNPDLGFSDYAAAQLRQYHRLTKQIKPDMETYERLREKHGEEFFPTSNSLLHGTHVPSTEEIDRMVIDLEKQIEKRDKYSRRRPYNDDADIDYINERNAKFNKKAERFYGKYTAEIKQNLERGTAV
active: [10] 0.411 | [15] 0.382
inactive: erlotinib -0.042 | [1] -0.054 | [2] -0.052 | [3] 0.05 | [4] -0.054 | [5] 0.069 | [6] 0.023 | [7] -0.097 | [8] -0.024 | [9] 0.122 | IRAK-1-4 Inhibitor I -0.063 | ibrutinib 0.056 | ralimetinib -0.019 | [11] 0.049 | [12] 0.327 | [13] 0.199 | pinometostat 0.072 | [14] 0.023

SORT1 (UniProt Q99523)
Sequence of UniProt Q99523 (Q99523 whole entry, looked up): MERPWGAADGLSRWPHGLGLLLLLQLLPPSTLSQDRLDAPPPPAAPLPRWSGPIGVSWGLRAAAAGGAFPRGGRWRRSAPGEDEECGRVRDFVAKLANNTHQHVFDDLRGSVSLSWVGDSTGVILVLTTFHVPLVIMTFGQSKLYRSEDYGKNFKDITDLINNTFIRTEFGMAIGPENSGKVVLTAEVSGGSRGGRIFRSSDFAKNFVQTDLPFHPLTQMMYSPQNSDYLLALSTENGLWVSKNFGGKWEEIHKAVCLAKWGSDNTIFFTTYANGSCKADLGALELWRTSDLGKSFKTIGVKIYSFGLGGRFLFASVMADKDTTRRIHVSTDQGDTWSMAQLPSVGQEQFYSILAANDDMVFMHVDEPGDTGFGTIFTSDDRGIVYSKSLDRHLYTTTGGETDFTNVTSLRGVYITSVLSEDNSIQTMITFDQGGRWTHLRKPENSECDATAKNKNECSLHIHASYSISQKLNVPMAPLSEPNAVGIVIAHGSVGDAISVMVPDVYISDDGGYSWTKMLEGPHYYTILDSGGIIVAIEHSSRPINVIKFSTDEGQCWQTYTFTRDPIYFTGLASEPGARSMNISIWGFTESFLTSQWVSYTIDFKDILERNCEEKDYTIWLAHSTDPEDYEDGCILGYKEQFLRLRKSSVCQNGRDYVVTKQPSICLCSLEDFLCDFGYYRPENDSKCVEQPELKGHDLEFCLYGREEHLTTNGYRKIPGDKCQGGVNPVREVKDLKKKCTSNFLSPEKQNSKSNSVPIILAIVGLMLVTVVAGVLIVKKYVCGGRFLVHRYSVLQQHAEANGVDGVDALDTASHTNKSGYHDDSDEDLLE
inactive: erlotinib 0.005 | [1] -0.024 | [2] 0.03 | [3] -0.012 | [4] 0.014 | [5] 0.034 | [6] 0.022 | [7] -0.018 | [8] -0.012 | [9] 0.06 | IRAK-1-4 Inhibitor I 0.044 | ibrutinib 0.044 | [10] 0.031 | ralimetinib -0.005 | [11] -0.027 | [12] -0.202 | [13] -0.028 | pinometostat -0.03 | [14] -0.002 | [15] -0.019

THYN1 (UniProt Q9P016)
Sequence of UniProt Q9P016 (Q9P016 whole entry, looked up): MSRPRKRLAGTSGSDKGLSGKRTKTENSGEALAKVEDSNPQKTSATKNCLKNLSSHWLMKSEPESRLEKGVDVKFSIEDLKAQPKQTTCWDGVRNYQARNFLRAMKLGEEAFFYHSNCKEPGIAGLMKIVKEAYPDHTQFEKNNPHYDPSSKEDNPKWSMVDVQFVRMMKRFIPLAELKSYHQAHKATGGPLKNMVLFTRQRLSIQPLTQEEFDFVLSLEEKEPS
active: [15] 0.331
inactive: erlotinib -0.061 | [1] 0.007 | [2] -0.041 | [3] 0.125 | [4] 0 | [5] 0.006 | [6] -0.032 | [7] 0.145 | [8] -0.002 | [9] -0.037 | IRAK-1-4 Inhibitor I -0.032 | ibrutinib -0.028 | [10] 0.039 | ralimetinib -0.01 | [11] 0.036 | [12] -0.046 | [13] 0.025 | pinometostat 0.004 | [14] -0.033

SP100 isoform 4 (UniProt P23497)
Sequence of UniProt P23497 (P23497 whole entry, looked up): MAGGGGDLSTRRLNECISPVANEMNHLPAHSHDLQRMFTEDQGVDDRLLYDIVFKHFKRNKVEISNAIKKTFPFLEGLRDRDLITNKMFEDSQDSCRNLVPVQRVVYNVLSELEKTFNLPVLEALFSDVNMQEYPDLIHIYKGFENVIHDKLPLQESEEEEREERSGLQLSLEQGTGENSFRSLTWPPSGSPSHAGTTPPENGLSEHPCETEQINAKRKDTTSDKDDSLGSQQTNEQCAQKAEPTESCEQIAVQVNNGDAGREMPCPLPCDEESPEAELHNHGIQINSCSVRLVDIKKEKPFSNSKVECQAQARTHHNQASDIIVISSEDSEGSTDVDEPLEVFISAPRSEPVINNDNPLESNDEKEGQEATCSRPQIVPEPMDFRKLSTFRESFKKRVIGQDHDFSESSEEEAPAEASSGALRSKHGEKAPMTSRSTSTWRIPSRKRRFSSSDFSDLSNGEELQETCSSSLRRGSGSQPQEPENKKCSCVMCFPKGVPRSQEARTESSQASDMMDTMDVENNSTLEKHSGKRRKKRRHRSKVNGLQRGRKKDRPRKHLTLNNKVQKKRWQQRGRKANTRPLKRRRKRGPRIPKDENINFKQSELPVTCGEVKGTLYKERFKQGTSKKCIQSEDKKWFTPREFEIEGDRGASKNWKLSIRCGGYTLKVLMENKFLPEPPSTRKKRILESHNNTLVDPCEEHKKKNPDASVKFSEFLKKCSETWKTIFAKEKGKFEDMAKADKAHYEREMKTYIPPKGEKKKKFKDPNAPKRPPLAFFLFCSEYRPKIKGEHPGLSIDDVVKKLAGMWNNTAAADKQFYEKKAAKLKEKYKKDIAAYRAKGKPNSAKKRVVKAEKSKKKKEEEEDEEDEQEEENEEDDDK
inactive: erlotinib 0.011 | [1] 0.044 | [2] 0.037 | [3] 0.022 | [4] -0.071 | [5] 0.063 | [6] 0.033 | [7] -0.05 | [8] -0.001 | [9] 0.035 | IRAK-1-4 Inhibitor I 0.006 | ibrutinib -0.012 | [10] 0.074 | ralimetinib 0.019 | [11] 0.011 | [12] -0.015 | [13] -0.07 | pinometostat -0.035 | [14] 0.029 | [15] -0.1

STK25 (UniProt O00506)
inactive: erlotinib 0.081 | [1] 0.011 | [2] 0.062 | [3] -0.009 | [4] 0.021 | [5] 0.041 | [6] -0.025 | [7] -0.007 | [8] 0.026 | [9] 0.011 | IRAK-1-4 Inhibitor I 0.051 | ibrutinib -0.067 | [10] 0 | ralimetinib 0.015 | [11] -0.039 | [12] -0.02 | [13] 0.066 | pinometostat 0.034 | [14] -0.015 | [15] 0.08

TERF2IP (UniProt Q9NYB0)
Sequence of UniProt Q9NYB0 (Q9NYB0 whole entry, looked up): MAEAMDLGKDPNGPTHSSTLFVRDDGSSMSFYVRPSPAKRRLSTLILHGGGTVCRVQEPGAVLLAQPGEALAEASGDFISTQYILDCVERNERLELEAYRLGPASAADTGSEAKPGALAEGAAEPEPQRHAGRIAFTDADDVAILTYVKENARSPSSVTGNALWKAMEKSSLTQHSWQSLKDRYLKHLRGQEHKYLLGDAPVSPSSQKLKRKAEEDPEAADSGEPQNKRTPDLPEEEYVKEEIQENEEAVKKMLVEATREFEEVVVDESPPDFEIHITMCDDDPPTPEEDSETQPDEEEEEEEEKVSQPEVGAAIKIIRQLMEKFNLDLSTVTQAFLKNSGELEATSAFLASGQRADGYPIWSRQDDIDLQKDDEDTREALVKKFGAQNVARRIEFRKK
inactive: erlotinib -0.046 | [1] 0 | [2] -0.016 | [3] -0.003 | [4] 0.022 | [5] 0.049 | [6] -0.038 | [7] -0.074 | [8] -0.047 | [9] -0.006 | IRAK-1-4 Inhibitor I -0.023 | ibrutinib -0.009 | [10] -0.151 | ralimetinib 0.038 | [11] 0.034 | [12] -0.147 | [13] 0.058 | pinometostat 0.024 | [14] 0.007
active: [15] -0.33

SNX11 (UniProt Q9Y5W9)
inactive: erlotinib 0.034 | [1] -0.029 | [2] 0.035 | [3] 0.037 | [4] -0.048 | [5] -0.028 | [6] -0.035 | [7] -0.042 | [8] -0.079 | [9] 0.071 | IRAK-1-4 Inhibitor I 0.069 | ibrutinib 0.13 | [10] -0.062 | ralimetinib -0.001 | [11] 0.085 | [12] -0.218 | [13] 0.043 | pinometostat -0.067 | [14] 0.134 | [15] -0.101

SRSF6 (UniProt Q13247)
Sequence of UniProt Q13247 (Q13247 whole entry, looked up): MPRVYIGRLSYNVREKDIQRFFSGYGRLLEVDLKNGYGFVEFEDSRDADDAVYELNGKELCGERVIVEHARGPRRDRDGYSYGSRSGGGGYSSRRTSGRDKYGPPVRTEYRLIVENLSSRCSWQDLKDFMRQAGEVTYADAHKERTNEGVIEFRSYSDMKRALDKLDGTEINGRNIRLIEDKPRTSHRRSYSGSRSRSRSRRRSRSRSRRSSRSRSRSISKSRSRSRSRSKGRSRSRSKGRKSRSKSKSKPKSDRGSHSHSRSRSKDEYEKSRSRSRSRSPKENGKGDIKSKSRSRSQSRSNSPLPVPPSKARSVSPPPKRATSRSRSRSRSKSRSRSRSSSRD
inactive: erlotinib 0.084 | [1] 0.096 | [2] -0.072 | [3] 0.062 | [4] -0.325 | [5] 0.079 | [7] -0.251 | [8] 0.09 | [9] -0.154 | IRAK-1-4 Inhibitor I -0.082 | ibrutinib -0.072 | [10] -0.167 | [11] 0.234 | [12] -0.086 | pinometostat 0.116 | [14] 0.003 | [15] -0.744
